Data reported in PubChem BioAssay (NCI).
Compounds without any hit were thinned out: in the full panel of roughly 79,000, 15% have a hit. No stated cut-off is given here; in the data, active means growth inhibition above about 70%; inactive means the rest.

How the values were obtained:
[1] = NCI Yeast Anticancer Drug Screen. Data for the rad50 strain (AID 155);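 further: 0% = growth of vehicle-only cultures of the same strain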; conditions: S. cerevisiae rad50 strain growth inhibition; at 50.0 µM; stronger effect = higher value
Summary of the method: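 Growth of the mutant yeast was measured after compound exposure and referenced to vehicle-treated cultures.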

[2] = NCI Yeast Anticancer Drug Screen. Data for the mec2-1 strain (AID 157); conditions: S. cerevisiae mec2-1 strain, at 50.0 µM, stronger effect = higher value
Summary of the method: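 Test agents were screened against the mec2-1 yeast strain, with defined DNA repair or cell cycle alteration. Growth was scored as inhibition against vehicle-only controls.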

[3] = NCI Yeast Anticancer Drug Screen. Data for the sgs1 mgt1 strain (AID 161);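 further: 0% = growth of cultures given vehicle only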; conditions: S. cerevisiae sgs1 mgt1 strain, at 50.0 µM, stronger effect = higher value
Summary of the method: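 Mutant yeast exposed to compound; growth scored against vehicle-only wells.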

[4] = NCI Yeast Anticancer Drug Screen. Data for the cln2 rad14 strain (AID 165);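 further: 0% = growth equal to vehicle treated cultures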; conditions: S. cerevisiae cln2 rad14 strain, at 50.0 µM, stronger effect = higher value
Summary of the method: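 Growth of compound-exposed yeast (cln2 rad14 genotype) measured and expressed as inhibition relative to vehicle.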

[5] = NCI Yeast Anticancer Drug Screen. Data for the bub3 strain (AID 167); conditions: S. cerevisiae bub3 mutant strain, at 50.0 µM, stronger effect = higher value
Summary of the method: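 Whole-cell yeast assay. The mutant strain was incubated with compounds, and growth inhibition was determined by comparison with vehicle-treated cells.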

[6] = NCI Yeast Anticancer Drug Screen. Data for the mlh1 rad18 strain (AID 175); conditions: S. cerevisiae mlh1 rad18 strain growth inhibition; at 50.0 µM; stronger effect = higher value
Summary of the method: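 In this whole-cell yeast screen, a strain with altered DNA damage repair is challenged with compound, and its growth is measured against matched vehicle-treated controls.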

Measured: growth inhibition

CC1C2CC(C(S(=O)(=O)O)C2=O)C1(C)C (stereo unspecified)
inactive: [1] 9.25% | [2] -7% | [3] -32.5% | [4] 6.45% | [5] -36.8% | [6] -29.3%

CCN(CC)CCCC(C)NCc1ccnc2cc(Cl)ccc12 (stereo unspecified)
inactive: [1] -3.35% | [2] -8.05% | [3] 5.95% | [4] -21.4% | [5] 1.65% | [6] 25.4%

CCOc1c(Cl)c(Cl)c(Cl)c(Cl)c1Cl
inactive: [1] -9.8% | [2] 3.95% | [3] -6.7% | [4] 9.3% | [5] -2.9% | [6] 5.4%

CCOC(=O)c1c(O)nc2sc3ccccc3n2c1=O
inactive: [1] 19% | [2] 12.7% | [3] 6.7% | [4] -1.75% | [5] 13.6% | [6] 41.4%

Cc1ccc(S(=O)(=O)N/N=c2/sc3ccccc3n2C)cc1
inactive: [1] -35% | [2] -19.1% | [3] -33.5% | [4] -7.85% | [5] -8.2% | [6] -22.3%

C=C(C)CCC[C@@H](C)C1CCC2(C)[C@@H]3CCC4C(C)(C)[C@@H](O)CC[C@@]45C[C@@]35CC[C@]12C (stereo partly specified)
inactive: [1] 31.1% | [2] 0.45% | [3] 25.4% | [4] 0.5% | [5] 18% | [6] 23.1%

CCCSc1nc2c(=O)n(C)c(=O)[nH]c2n1C
inactive: [1] -10.2% | [2] -1.8% | [3] -6.95% | [4] -36.3% | [5] -12.2% | [6] -3.55%

CCCCCCCCCCCCCCCC(=O)Nc1ccn(C2OC(CO)C(O)C2O)c(=O)n1 (stereo unspecified)
inactive: [1] -1.45% | [2] -19.9% | [3] 6.75% | [4] 10.1% | [5] -6.8% | [6] -14.7%

CCOC(=O)Nc1cc(Cl)c2ncn(C(=O)OCC)c2n1
inactive: [1] 40.3% | [2] 16.2% | [3] 10.9% | [4] 18.9% | [5] 3.05% | [6] 17.9%

Cc1ccccc1N=Cc1ccc(N(CCC#N)S(=O)(=O)c2ccccc2)cc1
inactive: [1] 11.7% | [2] -8.3% | [3] 19.9% | [4] 18.7% | [5] 0.95% | [6] 15%

CCCCCCCCCCCC(=O)Nc1ccc(NC(C)=O)cc1
inactive: [1] 8.25% | [2] 25.1% | [3] 22.6% | [4] -14% | [5] 24.9% | [6] 23.9%

CCOC(=O)CC/C(=N/Nc1ccc(Cl)cc1[N+](=O)[O-])C(=O)OCC
inactive: [1] 11.7% | [2] -39.9% | [3] -31.9% | [4] -7.6% | [5] -24.6% | [6] -0.4%

Cc1cc(N2CCCCC2)nc2ccccc12
inactive: [1] 4.95% | [2] -4.4% | [3] -18.6% | [4] -3.9% | [5] -1.85% | [6] 9.25%

CC(=O)Nc1[nH]ncc1C#N
inactive: [1] 3.05% | [2] -8% | [3] -0.2% | [4] -12.4% | [5] 13.3% | [6] 18%

CCC(C)NC(=O)c1cccc2c1-c1ccccc1C2=O (stereo unspecified)
inactive: [1] -0.05% | [2] -5.15% | [3] 0.35% | [4] 1.4% | [5] 25.2% | [6] 14.4%

COc1ccccc1NC(=O)N1CCN(c2cccc(C)c2)CC1
inactive: [1] 4.5% | [2] -2.3% | [3] 12.6% | [4] -15.7% | [5] 37.4% | [6] -8.4%

S=c1[nH]c2ccccc2nc1NCc1ccccc1
inactive: [1] -1.55% | [2] 2.75% | [3] 2.15% | [4] -19.8% | [5] 10.1% | [6] 2.3%

C[n+]1cccc2cc([N+](=O)[O-])ccc21
inactive: [1] -21.6% | [2] -6.8% | [3] 4.35% | [4] -77.7% | [5] 3.9% | [6] -13.3%

O=C(CCl)OCCCc1ccccc1
inactive: [1] -10.6% | [2] 44.2% | [3] 49.6% | [4] -6.3% | [5] 17% | [6] 36%

Cc1ccc([N+](=O)[O-])cc1NC(=O)C(=O)Cc1occc(=O)c1O
inactive: [1] -12.6% | [2] -6% | [3] 0.65% | [4] -3.45% | [5] -8.85% | [6] -6.95%

O=C(C[n+]1csc2ccccc21)c1ccc(I)cc1
inactive: [1] -15.3% | [2] -0.65% | [3] -9.15% | [4] -12.8% | [5] -4.8% | [6] 20.4%

CC1=NN(C(=O)c2ccncc2)C(=O)C1N=Nc1ccc(F)cc1 (stereo unspecified)
inactive: [1] -4.65% | [2] -10.2% | [3] -7.65% | [4] -5.2% | [5] -7.15% | [6] -4.9%

COc1ccccc1/C=N/NS(=O)(=O)c1ccc(NC(C)=O)cc1
inactive: [1] 0.85% | [2] -7.05% | [3] 14.1% | [4] -14.7% | [5] -41.3% | [6] -4.2%

CCCCn1[nH]c(=O)ccc1=O
inactive: [1] 16.9% | [2] 7.6% | [3] 1.9% | [4] 11.4% | [5] -8.45% | [6] -3.3%

CCOC(=O)N[n+]1ccccc1
inactive: [1] 1.65% | [2] 8.2% | [3] 4.35% | [4] -3.4% | [5] 10.8% | [6] 8.1%

C/C(CCC1CCCCC1)=N/Nc1ccc([N+](=O)[O-])cc1[N+](=O)[O-]
inactive: [1] 24% | [2] 8.9% | [3] 22.8% | [4] 16.5% | [5] 6.95% | [6] 5.55%

Clc1ccc(N=Nc2ccccc2)cc1
inactive: [1] -2.45% | [2] 12.3% | [3] 4.4% | [4] -14.7% | [5] 1.7% | [6] 5.25%

COC(=O)C1=C(C)N(NC(=O)Nc2ccccc2)C2(N)N(NC(=O)Nc3ccccc3)C(C)=C(C(=O)OC)C12C(=O)OC (stereo unspecified)
inactive: [1] -8.9% | [2] 5.1% | [3] 3.55% | [4] 2.2% | [5] 15.2% | [6] -2.8%

Cc1ccc(-n2cnc3sc4c(c3c2=O)CCCC4)cc1
inactive: [1] -12.2% | [2] -10.7% | [3] 0.7% | [4] -9.7% | [5] -7.65% | [6] -16.5%

CCCCCCCCCCCCCC(=O)OCCN(C)C
inactive: [1] 4.1% | [2] -2.6% | [3] 7.7% | [4] -32.6% | [5] -14.4% | [6] -12.4%

CC1=CC(C)(C)NC(=S)N1CCO
inactive: [1] 1.95% | [2] -18.6% | [3] 25.3% | [4] 13.4% | [5] 1.15% | [6] 32.3%

O=[N+]([O-])c1cc(Cl)ccc1Nc1ccccc1
inactive: [1] 51.3% | [2] 32.5% | [3] 57.1% | [4] 4.65% | [5] 24.8% | [6] 53.5%

NC(=S)N/N=C/c1cccc(CC(O)(C(F)(F)F)C(F)(F)F)n1
inactive: [1] 2.6% | [2] 7.1% | [3] 3.7% | [4] -28.4% | [5] -2.1% | [6] 24%

Cc1cc(OC(=O)c2ccc(N)cc2)ccc1C1=NCC(C)S1 (stereo unspecified)
inactive: [1] 39% | [2] 20% | [3] 38% | [4] -3.05% | [5] 8.3% | [6] 0.1%

CCOC(=O)CC(=O)Nc1cccc2sc3ncccc3c(=O)c12
inactive: [1] -35.4% | [2] -52.6% | [3] -4.25% | [4] 15.4% | [5] 0.7% | [6] 0.2%

CC1(CBr)COC(c2ccccc2)(C2CCCCC2)OC1 (stereo unspecified)
inactive: [1] -1.9% | [2] -14.8% | [3] -5.55% | [4] -1.9% | [5] -13.7% | [6] 23.7%

CCOC(=O)/C(C#N)=C/c1ccc(-c2cc(C(F)(F)F)cc(C(F)(F)F)c2)o1
inactive: [1] -17.9% | [2] -7% | [3] -8% | [4] -15.4% | [5] -2.5% | [6] -0.8%

COC(=O)c1cncc(C(=O)OC)c1
inactive: [1] -3.9% | [2] -12% | [3] 2.75% | [4] -2.35% | [5] 1.95% | [6] 12.8%

COc1c2c(cc3occ(-c4ccc(CC=C(C)C)cc4)c(=O)c13)OC(C)(C)C=C2
inactive: [1] -3.8% | [2] -11.6% | [3] -3% | [4] -24.8% | [5] -12.4% | [6] -35.5%

CCOC(=O)COc1ccc2c(C)cc(=O)oc2c1[N+](=O)[O-]
inactive: [1] 11.4% | [2] -6.85% | [3] 2.1% | [4] 6.95% | [5] 6.6% | [6] 35.5%

O=C(CCN1CCCCC1)c1cc2cc([N+](=O)[O-])ccc2oc1=O
inactive: [1] 55.1% | [2] 29.6% | [3] 23.2% | [4] -17.8% | [5] 47% | [6] 32.6%
